Experimental findings from PubChem BioAssay are described below.

Assay [1] deals with Wnt5a (protein binding on small-molecule microarray). The experiment in a line: Wnt5a binders on small-molecule microarray, primary screen, biophysical, 635/667 nm fluorescence (AID 1142).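 Further: fluorescence read at 667 nm with signal to noise per printed feature.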 The conditions noted are these: 635 nm fluorescence, higher = more signal.
Assay [2] can be described thus: cell viability in Huh7 cells, primary screen, cytotoxicity control for HCV replication inhibitor project, CellTiter-Glo luminescence, basal, 48 h (AID 1143).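 Further: Huh7 hepatoma cells carrying a hepatitis C replication reporter with no stimulus; test concentration not given here.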 The conditions noted are these: Huh7 HCV replicon, higher = more signal, called active from +8 up or from −8 down.
Assay [3] can be described thus: P. aeruginosa biofilm formation inhibitors, primary screen, PAO1 strain, BacTiter-Glo luminescence, LB-PBS (AID 1144). The conditions noted are these: 12 h, higher = more signal.
A short description of assay [4]: CREB reporter modulators without forskolin, primary screen, cell-based, PC12, CRE-LacZ reporter, unstimulated (AID 1145). The settings on record: no forskolin, luminescence, 4.5 h, higher = more signal, called active from +8 up or from −8 down.
Assay [5] in a line: CREB reporter modulators under forskolin, primary screen, cell-based, PC12, CRE-LacZ reporter, forskolin-stimulated (AID 1146).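 Further: PC12 cells with 6xCRE LacZ reporter stimulated by forskolin 10 µM; beta-galactosidase reporter signal reflecting CREB driven transcription.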 The settings on record: luminescence, 4.5 h, higher = more signal, called active from +8 up or from −8 down.
The target of assay [6] is Streptavidin (Streptomyces avidinii) (UniProt P22629). Nature of the assay: streptavidin binders on small-molecule microarray, primary screen, artefact control for SMM compound annotation, biophysical, 635/667 nm fluorescence (AID 1147).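 Further: signal reflects streptavidin binding to arrayed compounds as a control protein.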 The conditions noted are these: streptavidin binding, higher = more signal.
Chain of Streptavidin (Streptomyces avidinii) (P22629 whole entry, looked up): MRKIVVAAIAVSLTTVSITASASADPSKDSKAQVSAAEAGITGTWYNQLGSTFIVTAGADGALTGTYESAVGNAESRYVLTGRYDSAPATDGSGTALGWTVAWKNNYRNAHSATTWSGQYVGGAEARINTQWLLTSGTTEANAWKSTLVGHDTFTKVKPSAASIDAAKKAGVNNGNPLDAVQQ
A short description of assay [7]: small-molecule binders of probe aInhba, primary screen, biochemical, small-molecule microarray, 635/667 nm fluorescence (AID 1148).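 Further: score merges 667nm spot fluorescence with signal-to-noise for antibody binding to printed compounds.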 The conditions noted are these: higher = more signal.
Assay [8] addresses Torsin-1A (Homo sapiens) (UniProt O14656). Nature of the assay: torsin A binders from cell lysate, primary screen, small-molecule microarray, wild-type, 635/667 nm (AID 1149). The conditions noted are these: COS7 hTOR1A-WT lysate, 635 nm fluorescence, higher = more signal.
Assay [9] shares this target. Nature of the assay: small-molecule binders of mutant TOR1A in lysate, primary screen, cell lysate, small-molecule microarray, COS7 lysate, 635/667 nm fluorescence (AID 1150).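 Further: score pools 667 nm emission and signal to noise measuring lysate protein binding.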 The conditions noted are these: COS7 hTOR1A mutant lysate, 635 nm fluorescence, higher = more signal.
Assay [10] relates to Sonic hedgehog protein (Shh). The experiment in a line: small-molecule binders of Shh protein, primary screen, biochemical, small-molecule microarray, 635/667 nm fluorescence (AID 1151).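 Further: Shh protein binding to compounds spotted on small-molecule microarray slides; score combines spot fluorescence intensity with signal-to-noise across triplicate slides.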 The settings on record: small-molecule microarray binding, 635 nm fluorescence; higher = more signal.
Assay [11] is described as follows: E. coli DRC41 culture turbidity changes, primary screen, E. coli filamentation inducer project, strain DRC41, OD650, 48 h (AID 1152).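 Further: E. coli MC1000 strain DRC41 lacking acrAB efflux pump and sulA.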 The settings on record: E. coli DRC41 (acrAB sulA), higher = more signal, called active from +8 up or from −8 down.
Assay [12] can be described thus: small-molecule binders of probe aLefty1, primary screen, biochemical, small-molecule microarray, 635/667 nm fluorescence (AID 1153).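 Further: score merges spot fluorescence with signal-to-noise ratio from the scanned slide images.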 The settings on record: higher = more signal.
The nature of assay [13]: PSAC antagonists in infected red cells, primary screen, cell-based, P. falciparum Indochina, OD700, 1 h (AID 1154). The settings on record: P. falciparum Indochina infected RBC osmotic lysis, higher = more signal, called active from +8 up or from −8 down.
Assay [14] can be described thus: PSAC antagonists in infected red cells, primary screen, cell-based, P. falciparum Indochina, OD700, 2 h (AID 1155).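 Further: lysis reports solute entry through the parasite surface anion channel PSAC; channel blockers reduce lysis of infected cells.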 The conditions noted are these: P. falciparum Indochina infected erythrocytes, osmotic lysis OD700; higher = more signal, called active from +8 up or from −8 down.
Assay [15] can be described thus: osmotic lysis modulators in infected erythrocytes, primary screen, PSAC antagonist project, cell-based, P. falciparum Indochina, OD700, 3 h (AID 1156). The settings on record: higher = more signal, called active from +8 up or from −8 down.
The nature of assay [16]: PSAC antagonists in infected red cells, primary screen, cell-based, P. falciparum Indochina, OD700, 18 h (AID 1157). The conditions noted are these: P. falciparum Indochina infected erythrocytes, osmotic lysis OD700, 18 h; higher = more signal, called active from +8 up or from −8 down.
Assay [17] in a line: modulators of S6 phosphorylation in cells, primary screen, cell-based, A549, cytoblot, luminescence, serum-stimulated (AID 1158).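 Further: serum-stimulated A549 lung adenocarcinoma cells; signal is phosphorylated S6 detected by cytoblot immunostaining with HRP secondary.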 The conditions noted are these: A549 phospho-S6 cytoblot, 5 h, higher = more signal.
The target in assay [18] is NADPH oxidase 2 (Homo sapiens) (UniProt P04839). The experiment in a line: NOX2-dependent H2O2 signal modulators, primary screen, NOX inhibitor project, cell-based, HEK293-NOX2, PMA-stimulated, Amplex Red fluorescence (AID 1159). Further: test concentration not given here. The conditions noted are these: 45 min, higher = more signal, called active from +8 up or from −8 down.
Chain of NADPH oxidase 2 (Homo sapiens) (P04839 whole entry, looked up): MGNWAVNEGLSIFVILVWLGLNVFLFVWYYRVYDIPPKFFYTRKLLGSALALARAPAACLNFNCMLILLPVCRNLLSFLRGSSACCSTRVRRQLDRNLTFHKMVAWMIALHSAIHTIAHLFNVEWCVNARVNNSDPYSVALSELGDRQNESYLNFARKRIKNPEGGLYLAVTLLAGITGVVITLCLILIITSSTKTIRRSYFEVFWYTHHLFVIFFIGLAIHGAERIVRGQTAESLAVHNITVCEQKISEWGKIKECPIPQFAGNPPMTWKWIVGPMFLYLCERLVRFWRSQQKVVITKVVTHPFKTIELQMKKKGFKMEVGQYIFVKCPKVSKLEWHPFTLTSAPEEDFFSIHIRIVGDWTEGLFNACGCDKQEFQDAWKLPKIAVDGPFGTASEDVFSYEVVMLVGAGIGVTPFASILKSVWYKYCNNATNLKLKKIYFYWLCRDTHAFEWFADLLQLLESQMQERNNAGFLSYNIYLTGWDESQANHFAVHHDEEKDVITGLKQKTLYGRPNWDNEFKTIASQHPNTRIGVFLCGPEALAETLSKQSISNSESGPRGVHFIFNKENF
The target of assay [19] is NADPH oxidase 4 (Homo sapiens) (UniProt Q9NPH5). Nature of the assay: NOX4-dependent H2O2 signal modulators, primary screen, NOX inhibitor project, cell-based, HEK293-NOX4, tetracycline-induced, Amplex Red fluorescence (AID 1160). The conditions noted are these: 45 min, higher = more signal, called active from +8 up or from −8 down.
Chain of NADPH oxidase 4 (Homo sapiens) (Q9NPH5 whole entry, looked up): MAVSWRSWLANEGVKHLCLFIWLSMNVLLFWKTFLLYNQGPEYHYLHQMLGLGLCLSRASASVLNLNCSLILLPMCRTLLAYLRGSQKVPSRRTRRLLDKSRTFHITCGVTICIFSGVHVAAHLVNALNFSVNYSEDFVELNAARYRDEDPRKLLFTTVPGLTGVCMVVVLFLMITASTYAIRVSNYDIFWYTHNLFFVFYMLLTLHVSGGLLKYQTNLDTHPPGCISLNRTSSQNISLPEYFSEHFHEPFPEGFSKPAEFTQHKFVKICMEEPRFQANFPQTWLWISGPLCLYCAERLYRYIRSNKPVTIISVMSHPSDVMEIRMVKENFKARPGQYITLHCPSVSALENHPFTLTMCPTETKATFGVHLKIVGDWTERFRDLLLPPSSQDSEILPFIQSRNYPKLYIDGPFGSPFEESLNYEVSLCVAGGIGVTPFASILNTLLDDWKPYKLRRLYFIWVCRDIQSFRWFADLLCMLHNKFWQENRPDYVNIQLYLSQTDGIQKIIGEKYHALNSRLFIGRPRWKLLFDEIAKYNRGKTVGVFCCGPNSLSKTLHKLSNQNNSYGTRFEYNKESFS
Assay [20] has as its target NADPH oxidase 5 (Homo sapiens) (UniProt Q96PH1). The experiment in a line: NOX5-dependent H2O2 signal modulators, primary screen, NOX inhibitor project, cell-based, HEK293-NOX5, Amplex Red fluorescence (AID 1161). The conditions noted are these: HEK293-NOX5, ionomycin, 45 min, higher = more signal.

Calls of active or inactive are those of the source. Unless noted, how the calls were made is not given here.

Chain of NADPH oxidase 5 (Homo sapiens) (Q96PH1 whole entry, looked up): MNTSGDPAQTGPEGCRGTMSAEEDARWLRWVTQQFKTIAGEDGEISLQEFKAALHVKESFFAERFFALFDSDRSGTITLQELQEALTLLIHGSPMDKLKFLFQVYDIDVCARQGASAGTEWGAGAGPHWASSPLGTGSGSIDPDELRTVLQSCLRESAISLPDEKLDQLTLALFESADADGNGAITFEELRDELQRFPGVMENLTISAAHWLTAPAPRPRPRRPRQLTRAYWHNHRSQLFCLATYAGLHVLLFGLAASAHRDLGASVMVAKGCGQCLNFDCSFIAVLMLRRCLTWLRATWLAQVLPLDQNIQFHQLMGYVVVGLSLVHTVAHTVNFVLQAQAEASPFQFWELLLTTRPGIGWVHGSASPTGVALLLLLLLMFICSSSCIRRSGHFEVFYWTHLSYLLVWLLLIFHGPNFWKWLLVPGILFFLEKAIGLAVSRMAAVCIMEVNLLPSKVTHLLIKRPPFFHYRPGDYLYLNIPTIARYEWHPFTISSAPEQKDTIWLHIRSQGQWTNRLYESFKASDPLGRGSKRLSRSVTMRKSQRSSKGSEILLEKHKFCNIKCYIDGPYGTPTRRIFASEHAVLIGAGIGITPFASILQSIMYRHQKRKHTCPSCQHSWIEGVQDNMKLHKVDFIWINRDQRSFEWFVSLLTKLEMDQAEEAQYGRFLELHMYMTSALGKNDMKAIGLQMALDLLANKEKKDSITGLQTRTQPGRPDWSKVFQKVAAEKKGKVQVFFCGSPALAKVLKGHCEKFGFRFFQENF
Chain of Torsin-1A (Homo sapiens) (O14656 whole entry, looked up): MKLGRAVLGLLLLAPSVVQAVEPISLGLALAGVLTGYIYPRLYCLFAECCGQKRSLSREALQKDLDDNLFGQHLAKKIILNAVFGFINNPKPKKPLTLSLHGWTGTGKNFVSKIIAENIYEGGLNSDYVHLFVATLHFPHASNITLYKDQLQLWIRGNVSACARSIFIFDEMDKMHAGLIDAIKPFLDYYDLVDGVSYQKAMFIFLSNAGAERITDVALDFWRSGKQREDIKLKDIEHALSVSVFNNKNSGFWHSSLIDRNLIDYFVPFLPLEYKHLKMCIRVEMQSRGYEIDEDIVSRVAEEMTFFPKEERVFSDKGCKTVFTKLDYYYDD

As to `CC[C@@H](O[Si](C#C[Si](C(C)C)(C(C)C)C(C)C)(C(C)C)C(C)C)c1cn([C@H](C)c2ccccc2)nn1`, the composite z-score in assay [1] is -0.026; in assay [6], 0.693; in assay [7] it was -0.0044; with Torsin-1A (Homo sapiens) [8], 0.398; in the assay with Torsin-1A (Homo sapiens) [9] it was 0.458; in assay [10], 0.634. The compound also had a composite z-score in [12] of -0.0601. Also, the z-score was 0.428 (inactive) in assay [2]; -0.0357 (inactive) in assay [3]; -0.374 (inactive) in [4]; 0.266 (inactive) in [5]; 0.854 (inactive) in assay [11]; 0.4 (inactive) in [13]. Further, the z-score in assay [14] was 0.209 (inactive); in assay [15] it was -0.969 (inactive); in assay [16], 0.582 (inactive); in assay [17], -0.711; in assay [18], -0.0103 (inactive); in assay [19] it was -0.507 (inactive). Moreover, the z-score in [20] was determined as 0.0572.
For the compound `C=CCN1C(=O)[C@]2(O[C@H](CCO)[C@@H]([Si](C)(C)c3ccc(OC)cc3)[C@@H]2C)c2cc(N3C(=O)c4ccccc4Oc4ccccc43)ccc21`, the composite z-score in [1] was 0.169; in assay [6], 0.763; in assay [7], -0.045; with Torsin-1A (Homo sapiens) [8], 0.493; with Torsin-1A (Homo sapiens) [9], 0.418; in assay [10], 0.804. This compound had a composite z-score in assay [12] of 0.568. In addition, the z-score in assay [2] is -7.94 (inactive); in assay [3], -0.323 (inactive); in [4] it was 22.6 (active); in assay [5] it was -3.24 (inactive); in [11], -0.458 (inactive); in [13] it was 6.17 (inactive). The z-score was 2.82 (inactive) in assay [14]; -0.512 (inactive) in assay [15]; 2.95 (inactive) in assay [16]; 0.695 in assay [17]; 0.0876 (inactive) in [18]; 0.945 (inactive) in assay [19]. The z-score in assay [20] is -0.216.
Consider `C=C(CCCC)C(=O)CC[C@@H](OC(C)=O)c1ccc(OCCO)cc1`, for which the composite z-score was 0.791 in assay [1]; -0.871 in assay [6]; 0.0154 in [7]; 1.34 in the assay with Torsin-1A (Homo sapiens) [8]; 0.084 with Torsin-1A (Homo sapiens) [9]; 1.52 in [10]. This compound also gave a composite z-score in assay [12] of 0.0533. The z-score is -0.742 (inactive) in assay [2]; -1.12 (inactive) in assay [3]; 0.653 (inactive) in [4]; -0.101 (inactive) in assay [5]; 0.0142 (inactive) in assay [11]; 7.67 (inactive) in assay [13]. Further, the z-score is 1.16 (inactive) in assay [14]; 0.888 (inactive) in assay [15]; 0.455 (inactive) in [16]; -0.222 in assay [17]; -1.4 (inactive) in [18]; -1.4 (inactive) in assay [19]. In assay [20], this compound registered a z-score of -1.87.
Turning to `C=CCNC(=O)[C@@H]1[C@H]2C(=O)O[C@H](c3ccccc3)[C@H](c3ccccc3)N2[C@H](c2ccc(OCCO)cc2)[C@@]12C(=O)Nc1ccc(C#CC3=CCCCC3)cc12`, the composite z-score in assay [1] was 0.257; in assay [6], 1.06; in [7] it was 0.0502; with Torsin-1A (Homo sapiens) [8], 0.707; in the assay with Torsin-1A (Homo sapiens) [9] it was 0.531; in assay [10], 1.66. In assay [12], the composite z-score was -0.21. The z-score was -4.25 (inactive) in assay [2]; -0.188 (inactive) in assay [3]; 0.299 (inactive) in assay [4]; -0.0321 (inactive) in assay [5]; -0.874 (inactive) in assay [11]; 2.81 (inactive) in assay [13]. Further, the z-score in [14] is 1.98 (inactive); in [15] it was -0.306 (inactive); in assay [16], 1.87 (inactive); in assay [17], -0.474; in [18], 1.38 (inactive); in assay [19], -0.894 (inactive). In [20], this compound displayed a z-score of 1.56.
On to `CC(C)C[C@@H]1NC(=O)[C@@H]2C[C@H](C(=O)NCCCCCNC(=O)CS)[C@H](c3ccc(O)cc3)N2C1=O`, for which the composite z-score in assay [1] was -0.025; in [6] it was -0.799; in assay [7], -0.045; with Torsin-1A (Homo sapiens) [8], 1.87; in the assay with Torsin-1A (Homo sapiens) [9] it was 2.08; in [10] it was 1.99. In [12], this compound had a composite z-score of 0.165. For the same compound, the z-score in assay [2] was -4.33 (inactive); in assay [3], -0.455 (inactive); in assay [4], -0.809 (inactive); in assay [5], -0.661 (inactive); in assay [11], 2.03 (inactive); in assay [13], 0.625 (inactive). Moreover, the z-score is -0.37 (inactive) in assay [14]; 0.768 (inactive) in assay [15]; -0.73 (inactive) in assay [16]; 2.48 in assay [17]; -1.18 (inactive) in [18]; -1.35 (inactive) in [19]. Besides, the z-score in assay [20] was -3.05.
In the case of `CN(C)CCCC[C@@H]1NC(=O)[C@H]2C[C@@H](C(=O)NCCCCCCNC(=O)CS)[C@@H](c3cccc(OCCO)c3)N2C1=O`, the composite z-score in [1] was 0.1; in [6], 0.0448; in assay [7], -0.101; with Torsin-1A (Homo sapiens) [8], 0.0638; with Torsin-1A (Homo sapiens) [9] it was 0.767; in [10], 0.871. The compound also showed a composite z-score in assay [12] of -0.139. Also, the z-score was 1.17 (inactive) in [2]; -0.444 (inactive) in assay [3]; -0.809 (inactive) in [4]; -1.09 (inactive) in [5]; -0.175 (inactive) in assay [11]; 2.29 (inactive) in assay [13]. Further, the z-score in assay [14] was 0.677 (inactive); in assay [15], 1.26 (inactive); in assay [16] it was 0.228 (inactive); in [17], -0.617; in [18], 1.07 (inactive); in assay [19], 0.981 (inactive). Moreover, in [20], the z-score was 0.992.
For the compound `COC(=O)[C@]1(Cc2ccccc2CN=[N+]=[N-])N=C(c2ccc(OCCCO)cc2)O[C@@H]1c1ccccc1N=[N+]=[N-]`, the composite z-score in assay [1] is 0.786; in assay [6], -0.174; in assay [7], 0.0082; with Torsin-1A (Homo sapiens) [8], -0.0005; with Torsin-1A (Homo sapiens) [9], -0.147; in assay [10], 0.336. In assay [12], the composite z-score was 0.167. Besides, the z-score in assay [2] was -5.02 (inactive); in assay [3], -0.332 (inactive); in assay [4], 3.72 (inactive); in [5], 0.335 (inactive); in assay [11], 0.204 (inactive); in assay [13] it was 31.1 (active). Further, the z-score in [14] was 28.4 (active); in [15] it was 0.444 (inactive); in assay [16], 7.23 (inactive); in [17], -0.424; in assay [18] it was -0.938 (inactive); in assay [19] it was 0.298 (inactive). The z-score in [20] was 1.44.
Regarding `COC(=O)[C@@]1(Cc2ccc(F)cc2)[C@H]2c3cc(C(=O)N4CCCC4)n(CCSCCO)c3C[C@H]2CN1C(=O)c1ccccc1`, the composite z-score is 0.0841 in assay [1]; -0.383 in assay [6]; -0.0477 in assay [7]; -0.319 in the assay with Torsin-1A (Homo sapiens) [8]; 0.301 with Torsin-1A (Homo sapiens) [9]; -0.697 in assay [10]. Also, in [12], the composite z-score was 0.433. In addition, the z-score is -1.11 (inactive) in assay [2]; -0.375 (inactive) in assay [3]; 0.397 (inactive) in assay [4]; 1.13 (inactive) in assay [5]; -0.683 (inactive) in assay [11]; 1.37 (inactive) in [13]. In addition, the z-score in assay [14] is 0.367 (inactive); in assay [15], 0.189 (inactive); in assay [16], 0.618 (inactive); in assay [17] it was 0.332; in [18], 0.639 (inactive); in [19] it was -0.179 (inactive). The z-score in assay [20] was -0.345.
